In PubChem BioAssay AID1508622 (National Center for Advancing Translational Sciences (NCATS), 2021) one finds outcome data, which are given here for 22 molecules.

Each structure is given as a SMILES string. Active and inactive are the calls of the source. The call rests on the fitted dose curve; in most records, active means well fitted activation curve with a large enough effect; inconclusive means small, poorly fitted or top-dose-only effect; inactive means no such curve, though single readings can be large or run the other way.

A short description of this assay: Confirmatory qHTS for Identification of Small Molecule Activators of Huntingtin-Antisense Promoter Activity. The note with it: HEK293 HTT-AS promoter firefly luciferase reporter, 24 h; series mostly up to 57.5 µM. The source says: Assay Provider: Russell L. Margolis M.D.
Department Neurology, Johns Hopkins University School of Medicine, Baltimore, MD
Huntington's Disease (HD) is a neurodegenerative disorder caused by a CAG repeat expansion in exon 1 of huntingtin (HTT). While there are currently no disease-modifying treatments for HD, recent efforts have focused on development of nucleotide-based therapeutics to lower HTT expression. As an alternative to siRNA or oligonucleotide methods, we hypothesized that suppression of HTT expression might be accomplished by small molecules that either (1) directly decrease HTT expression by suppressing HTT promoter activity or (2) indirectly decrease HTT expression by increasing the promoter activity of HTT-AS, the gene antisense to HTT that appears to inhibit expression of HTT.
We developed and employed a high throughput screen for modifiers of HTT and HTT-AS promoter activity using luminescent reporter HEK293 cells; of the 52,041 compounds tested, we identified 898 replicable hits. We used a rigorous stepwise approach to assess compound toxicity and the capacity of the compounds to specifically lower huntingtin protein in 5 different cell lines, including HEK293 cells, HD lymphoblastoid cells, mouse primary neurons, HD iPSCs differentiated into cortical-like neurons, and HD hESCs. We found no compounds which were able to lower huntingtin without lowering cell viability in all assays, though the potential efficacy of a few compounds at non-toxic doses could not be excluded.
SEQUENCE No. (1, 2, 3, etc.); […] (e.g., Cells, Incubation, Reagent, etc.); VALUE and DESCRIPTION.
1; Reagent; 4 uL; 2,500 Hek293 luciferase reporter cells per wells
3; Compound; 23 nL; Control inhibitor / compound library
5; Reagent; 2.5 uL; Firefly Luc reagent; Dual-Glo Luciferase Reporter Assay System (Promega)
6; Time; 10 min; room temperature incubation
7; Detection; Luminescence; FLuc
NOTES (numbers refer to sequence above)
1; High-throughput screening, measuring luminescence from a Hek293 luciferase reporter, was performed in 1,536 well white-walled tissue-culture treated plates. 2,500 cells were plated in 4 uL of Opti-MEM per well using a Multidrop Combi Reagent Dispenser (ThermoFisher).
2; Assay plates were cultured for 24 hours.
3; Control inhibitor (PTC124; final concentration of 50 uM) and compound library (at final concentrations of 460 nM - 57.5 uM) were added to the assay plate using the Kalypsis Pintool Robotic System equipped with 1536 pinheads.
4; Cells were then incubated for 24 hours at 37C prior to luminescence measurements.
5; In all cases, luminescence was measured using the Dual-Glo Luciferase Reporter Assay System (Promega) following the manufacturer's instructions.
6; Room temperature incubation.
7; Luminescence signal was obtained using the PerkinElmer ViewLux plate reader. Results were normalized to vehicle control (0% activity) and zero RLU (-100% activity).
On the technique in general: In qHTS, concentration-response curves come from the screen itself.
Take `CCCCc1ccc(NC(=O)c2cccn(Cc3ccc(Cl)cc3)c2=O)cc1`: the call was inactive.

In the case of `Cc1ccc(-n2c(/C=C\c3ccc(F)c(F)c3)nc3ccccc3c2=O)c(C)c1`, the molecule was classed as inactive.

Turning to `CSc1ccc(CN2CCN(C(=O)COc3cccc(C)c3)CC2)cc1`, the result was inactive.

As to `CCN(CC)C(=O)N[C@@H]1C=C2c3cccc4[nH]cc(c34)C[C@@H]2N(C)C1`, the outcome was inactive.

As for `CCOc1ccc(NC(=O)c2cccn(Cc3cccc(Cl)c3)c2=O)cc1`, the molecule was classed as inactive.

For the molecule `O=c1c2ccccc2nc(/C=C\c2ccc(F)cc2)n1-c1ccccc1F`, the molecule was classed as inactive.

With `O=C(N[C@H]1CN2CCC1CC2)c1ccc(Cl)cc1`, the result was inactive.

For the molecule `COC(=O)c1ccc(NC(=O)c2cccn(Cc3ccccc3C)c2=O)cc1`, the molecule was called inactive.

For the molecule `CCOC(=O)c1ccc(NC(=O)c2cccn(Cc3ccccc3F)c2=O)cc1`, the molecule was classed as inactive.

`COc1ccc(-n2c(/C=C\c3ccccc3F)nc3ccccc3c2=O)cc1OC`: the outcome was inactive.

Turning to `CC(C)(O)C=CC(=O)[C@](C)(O)[C@H]1[C@H](O)C[C@]2(C)[C@@H]3CC=C4[C@@H](C=C(O)C(=O)C4(C)C)[C@]3(C)C(=O)C[C@@]12C`, the result was inactive.

For the molecule `Cc1ccc(-n2c(/C=C/c3ccc(Br)s3)nc3ccccc3c2=O)cc1`, the molecule was called inactive.

As for `Cc1cc(-n2c(/C=C/c3ccc(Br)s3)nc3ccccc3c2=O)ccc1Br`, the molecule was called inactive.

`COc1cccc(C2SCC(=O)Nc3c2c(C)nn3-c2ccc(C)c(Cl)c2)c1OC` (configuration not stated): the call was inactive.

On to `CCCOc1ccc(C2SCC(=O)Nc3c2c(C)nn3-c2cccc(C)c2)cc1OC` (configuration not stated), for which the outcome was inactive.

With `N#Cc1ccccc1NC(=O)c1cccn(Cc2ccccc2)c1=O`, the molecule was classed as inactive.

For `O=c1c2ccccc2nc(/C=C/c2cccc3ccccc23)n1-c1ccccc1Cl`, the outcome was inactive.

As for `Nc1c(C(=O)Nc2ccc(Cl)c(C(F)(F)F)c2)sc2nc3c(cc12)N1CCC3CC1`, the molecule was called inactive.

On to `Cc1ccccc1Cn1cccc(C(=O)Nc2nc3ccccc3s2)c1=O`, for which the molecule was called inactive.

Consider `CC(C)N[C@@H]1CCn2c(=O)[nH]c3cccc(c32)[C@@H]1O`, for which the molecule was classed as inactive.

As to `Cc1cccc(-n2c(/C=C\c3cccc(Br)c3)nc3ccccc3c2=O)c1`, the result was inactive.

Take `CCN(CC)C(=O)c1ccc(NC(=O)CCn2nc(-c3ccc(Cl)cc3)c3ccccc3c2=O)cc1`: the outcome was inactive.
